Assay results as given in PubChem BioAssay (NCATS).
Inconclusive results are not listed. A call without a number means that no potency is given here. Active and inactive are the calls of the source. Calls come from the whole dose curve; as a rule, active = well fitted cell-killing curve with a large enough effect; inconclusive = small, poorly fitted or top-dose-only effect; inactive = no such curve, though single readings can be large or run the other way.
Potency is the fitted concentration of half-maximal effect.

Experiment: qHTS of pediatric cancer cell lines to identify multiple opportunities for drug repurposing: Primary screen for NB-EBc1 cells (AID 1347095)
Conditions: NB-EBc1 neuroblastoma viability, CellTiter-Glo luminescence, 48 h; series mostly up to 46 µM
From the text: Drug repurposing or repositioning has been offered as a strategy for drug development in oncology programs. This approach has special potential for childhood cancers and other rare or orphan diseases, where the expected return on new drug development has been a disincentive to pharmaceuticals. […] In this project we exploit the poly-pharmacology of drugs to discover new indications via phenotypic screening of a panel of 19 well-characterized cell lines derived from solid tumors seen in children and adolescents. The goal is to identify approved drugs with previously unrecognized anticancer properties that has the potential to reveal new mechanisms and biological processes involved in carcinogenesis or drug resistance. We employed a titration-based paradigm (quantitative high-throughput screening or qHTS), where all compounds were tested at multiple concentrations for their effect on cell viability. Concentration-response curves (CRCs) were derived directly from the primary screen, and both potency and efficacy values were used to identify compounds with robust bioactivity profiles. We screened the NIH Chemical Genomics Center (NCGC) Pharmaceutical Collection (NPC) and Mechanism Interrogation Plate (MIPE) small molecule collections of approved and investigational compounds against these cell lines; and measured metabolically active cells after 48 hours of compound treatment as a proxy for cell viability. […] Assay Submitter: Nathalia J. Martinez, National Center for Advancing Translational Sciences, National Institutes of Health, Rockville, MD, USA; email: natalia.martinez@nih.gov Shen, M et al. Quantitative high-throughput phenotypic screening of pediatric cancer cell lines identifies multiple opportunities for drug repurposing. Oncotarget 2017 Dec 19;9(4):4758-4772. PMID 29435139.
The cells were obtained from University of North Carolina (UNC), Pediatric Preclinical Testing Program (PPT), and Coriell Institute (CI). qHTS cell viability assay: Cells were assayed in growth media at a density of 500-1,000 cells/well. Five microliters of cells were dispensed into 1,536-well, white, solid-bottom, TC-treated plates (Greiner Bio One) using a multidrop dispenser and incubated at 37 degrees C, 5% CO2, under a humidified atmosphere for 5 hours. Twenty-three nanoliters of compounds and controls (neutral control DMSO or positive control bortezomib at final concentration of 2.3 µM) were subsequently transferred by Kalypsys pintool. For primary screens, the MIPE collection was tested at 11-point dilutions (final concentrations range from 0.78 nM to 46 µM) and the NPC collection at 8-point dilutions (final concentrations range from 0.59 nM to 46 µM). Compounds tested in follow-up screens were assayed at 11-point dilutions. Cells were incubated for 48 hours, followed by addition of 3 µL of CellTiter-Glo (Promega). After a 15 min incubation at room temperature, samples were analyzed for luminescence intensity using a ViewLux High-throughput CCD imager equipped with clear filters.
In the case of `O=C1C(CCC(O)c2ccc(F)cc2)C(c2ccc(O)cc2)N1c1ccc(F)cc1` (stereo not given), the Potency is reported as “inactive”.
In the case of `CN1CCC[C@H]1CCO[C@](C)(c1ccccc1)c1ccc(Cl)cc1`, the Potency is reported as “inactive”.
In the case of `CNC1[C@H](O)C(O[C@@H]2C(O)C(O[C@H]3O[C@H]([C@@H](C)NC)CC[C@H]3N)[C@@H](N)C[C@H]2N)OC[C@]1(C)O` (stereo not given in full), the Potency is reported as “inactive”.
For `CC(=O)OCC(=O)[C@@]1(O)CC[C@H]2[C@@H]3CCC4=CC(=O)C=C[C@]4(C)[C@@H]3[C@@H](O)C[C@@]21C`, the Potency was “inactive”.
In the case of `COc1ccc(-c2cc(=O)c3c(O)cc(O[C@@H]4O[C@H](CO[C@@H]5O[C@@H](C)[C@H](O)[C@@H](O)[C@@H]5O)[C@@H](O)[C@H](O)[C@@H]4O)cc3o2)cc1O`, the Potency is reported as “inactive”.
For `O=C1CCCC(=O)C1C(=O)c1ccc(C(F)(F)F)cc1[N+](=O)[O-]`, the Potency was “inactive”.
In the case of `O=C(O)Cc1cccc(OCCCN(Cc2cccc(C(F)(F)F)c2Cl)CC(c2ccccc2)c2ccccc2)c1`, the Potency is reported as 23.5 µM (active).
For `CC(=O)O[C@]1(C(C)=O)CC[C@H]2[C@@H]3C=C(Cl)C4=CC(=O)[C@@H]5C[C@H]5[C@]4(C)[C@@H]3CC[C@@]21C`, the Potency was 16.6 µM (active).
With `CCCCCOC(=O)Nc1nc(=O)n([C@@H]2O[C@H](C)[C@@H](O)C2O)cc1F` (stereo not given in full) the Potency was “inactive”.
With `C[C@@H]1O[C@@H](O[C@H]2CC[C@@]3(C)[C@H](CC[C@@H]4[C@H]3C[C@@H](O)[C@]3(C)[C@@H](C5=CC(=O)OC5)CC[C@]43O)C2)C[C@H](O)[C@@H]1O[C@H]1C[C@H](O)[C@H](O[C@H]2C[C@H](O)[C@@H](O)[C@@H](C)O2)[C@H](C)O1` (stereo in doubt) the Potency was 0.303 µM (active).
With `NC(=O)c1noc([C@H](CCCC2CCCCC2)CC(=O)NO)n1` the Potency was 20.9 µM (active).
For `Cc1cc(C(C)Nc2ccccc2)c2nc(N3CCOCC3)cc(=O)n2c1` (stereo not given), the Potency was “inactive”.
With `CC(C)[C@H](O)C(=O)N[C@@H](C)C(=O)N[C@@H]1C(=O)N(C)CCc2ccccc21` the Potency was “inactive”.
With `O=C(Nc1ncc(SCCN2CCCC2)s1)[C@]1(c2ccc(S(=O)(=O)C3CC3)cc2)C[C@@H]1C1CCCCC1` the Potency was 26.4 µM (active).
In the case of `NC1(C(=O)N[C@@H](CCO)c2ccc(Cl)cc2)CCN(c2ncnc3[nH]ccc23)CC1`, the Potency is reported as 5.26 µM (active).
For `COc1ccc(C=CC(=O)Nc2ccccc2C(=O)O)cc1OC`, the Potency was “inactive”.
For `CCNC(=O)Nc1ccc(Oc2ncnc(N)c2C=NOC)cc1Cl`, the Potency was 2.64 µM (active).
In the case of `C[C@]12CCC3=C4CCC(=O)C=C4CC[C@@H]3[C@H]1CC[C@@]2(O)CC#N`, the Potency is reported as “inactive”.
For `OC(c1cc(C(F)(F)F)nc2c(C(F)(F)F)cccc12)C1CCCCN1` (stereo not given), the Potency was “inactive”.
For `CN1CC(=O)NC1=NC(=O)Nc1cccc(Cl)c1`, the Potency was 20.9 µM (active).
In the case of `Cc1ccc(S(=O)(=O)OCC(=O)Nc2ccc(C(=O)O)c(O)c2)cc1`, the Potency is reported as “inactive”.
For `O=C(O)CCC=CCC[C@@H]1[C@H](N2CCCCC2)[C@@H](O)C[C@@H]1OCc1ccc(-c2ccccc2)cc1`, the Potency was “inactive”.
With `Cc1c(C(=O)Nc2ccc(N3C[C@@H](C)O[C@@H](C)C3)nc2)cccc1-c1ccc(OC(F)(F)F)cc1` the Potency was 14.8 µM (active).
In the case of `CCCCC[C@H](O)C=C[C@H]1[C@H](O)CC(=O)[C@H]1CCCCCCC(=O)O`, the Potency is reported as “inactive”.
For `C[C@@H](O)[C@H]1C(=O)N2C(C(=O)OCOC(=O)C(C)(C)C)=C(SC3CN(C4=NCCS4)C3)[C@H](C)[C@H]12`, the Potency was “inactive”.
In the case of `CCCCC[C@H](O)C=C[C@H]1[C@H](O)CC(=O)[C@H]1CC=CCCCC(=O)O`, the Potency is reported as “inactive”.
For `O=C(O)C1=CC(O)C(O)[C@H](O)C1` (stereo not given in full), the Potency was “inactive”.
For `CC[C@H](C)n1cc(C)c2c(C(=O)NCc3c(C)cc(C)[nH]c3=O)cc(-c3ccc(N4CCNCC4)nc3)cc21`, the Potency was “inactive”.
In the case of `CC(C)C[C@@H](C(=O)N[C@H](C(=O)OC1CCCC1)c1ccccc1)[C@H](O)C(=O)NO`, the Potency is reported as 18.7 µM (active).
For `Cc1ccccc1-n1c(Cn2nc(-c3cccc(O)c3)c3c(N)ncnc32)nc2cccc(C)c2c1=O`, the Potency was 0.0743 µM (active).
For `CCOc1ccccc1N=Nc1c(C)[nH]n(-c2nc(-c3ccccc3)cs2)c1=O`, the Potency was “inactive”.
In the case of `Cc1[nH]c(C=C2C(=O)Nc3ccc(S(=O)(=O)N(C)c4cccc(Cl)c4)cc32)c(C)c1C(=O)N1CCN(C)CC1`, the Potency is reported as 14.8 µM (active).
With `O=C(O)C1=CO[C@@H](O[C@@H]2O[C@H](CO)[C@H](O)[C@H](O)[C@H]2O)[C@@H]2C(CO)=CC[C@H]12` the Potency was “inactive”.
In the case of `CC1=C[C@@H]2[C@@H]([C@@H](O)C[C@@]3(C)[C@H]2C[C@@H](C)[C@]3(O)C(=O)CO)[C@@]2(C)Cc3cnn(-c4ccccc4)c3C=C12`, the Potency is reported as 23.5 µM (active).
In the case of `Nc1ncnc2c1c(-c1cccc(OCc3ccccc3)c1)cn2C1CC(CN2CCC2)C1` (stereo not given), the Potency is reported as 10.5 µM (active).
With `OC[C@H]1O[C@@H](O[C@H]2[C@@H](O)[C@@](O)(CO)O[C@@H]2CO)[C@H](O)[C@@H](O)[C@@H]1O` the Potency was “inactive”.
For `CCCCOCCOc1nc(-c2ccc(C(=O)O)c(F)c2)sc1C`, the Potency was “inactive”.
For `CCC(=O)OCC(=O)[C@@]1(OC(=O)CC)[C@@H](C)C[C@@H]2[C@H]3CCC4=CC(=O)C=C[C@]4(C)[C@@]3(F)[C@@H](O)C[C@@]21C`, the Potency was “inactive”.
For `CCCCCCCCCCCCCCCC(=O)O[C@H]1[C@@H](O)[C@@H](O)[C@@H]([C@H](NC(=O)[C@@H]2C[C@@H](CCC)CN2C)[C@H](C)Cl)O[C@@H]1SC`, the Potency was “inactive”.
In the case of `N[C@@H](CC(=O)N1CCn2c(nnc2C(F)(F)F)C1)Cc1cc(F)c(F)cc1F`, the Potency is reported as “inactive”.
